The nature of assay [1]: E. coli DRC41 culture turbidity changes, primary screen, E. coli filamentation inducer project, strain DRC41, OD650, 48 h (AID 1152).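 Further: E. coli MC1000 strain DRC41 lacking acrAB efflux pump and sulA.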 The settings on record: E. coli DRC41 (acrAB sulA), higher = more signal, called active from +8 up or from −8 down.
Assay [2] can be described thus: small-molecule binders of probe aLefty1, primary screen, biochemical, small-molecule microarray, 635/667 nm fluorescence (AID 1153).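 Further: score merges spot fluorescence with signal-to-noise ratio from the scanned slide images.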 To be noted: higher = more signal.
Assay [3] can be described thus: PSAC antagonists in infected red cells, primary screen, cell-based, P. falciparum Indochina, OD700, 1 h (AID 1154). To be noted: P. falciparum Indochina infected RBC osmotic lysis, higher = more signal, called active from +8 up or from −8 down.
A short description of assay [4]: PSAC antagonists in infected red cells, primary screen, cell-based, P. falciparum Indochina, OD700, 2 h (AID 1155).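 Further: lysis reports solute entry through the parasite surface anion channel PSAC; channel blockers reduce lysis of infected cells.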 To be noted: P. falciparum Indochina infected erythrocytes, osmotic lysis OD700; higher = more signal, called active from +8 up or from −8 down.
The nature of assay [5]: osmotic lysis modulators in infected erythrocytes, primary screen, PSAC antagonist project, cell-based, P. falciparum Indochina, OD700, 3 h (AID 1156). The settings on record: higher = more signal, called active from +8 up or from −8 down.
Assay [6] can be described thus: PSAC antagonists in infected red cells, primary screen, cell-based, P. falciparum Indochina, OD700, 18 h (AID 1157). To be noted: P. falciparum Indochina infected erythrocytes, osmotic lysis OD700, 18 h; higher = more signal, called active from +8 up or from −8 down.
Assay [7] is described as follows: modulators of S6 phosphorylation in cells, primary screen, cell-based, A549, cytoblot, luminescence, serum-stimulated (AID 1158).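 Further: serum-stimulated A549 lung adenocarcinoma cells; signal is phosphorylated S6 detected by cytoblot immunostaining with HRP secondary.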 To be noted: A549 phospho-S6 cytoblot, 5 h, higher = more signal.
In assay [8] the target is NADPH oxidase 2 (Homo sapiens) (UniProt P04839). The assay can be described thus: NOX2-dependent H2O2 signal modulators, primary screen, NOX inhibitor project, cell-based, HEK293-NOX2, PMA-stimulated, Amplex Red fluorescence (AID 1159). Further: test concentration not given here. To be noted: 45 min, higher = more signal, called active from +8 up or from −8 down.
Sequence of NADPH oxidase 2 (Homo sapiens) (P04839 whole entry, looked up): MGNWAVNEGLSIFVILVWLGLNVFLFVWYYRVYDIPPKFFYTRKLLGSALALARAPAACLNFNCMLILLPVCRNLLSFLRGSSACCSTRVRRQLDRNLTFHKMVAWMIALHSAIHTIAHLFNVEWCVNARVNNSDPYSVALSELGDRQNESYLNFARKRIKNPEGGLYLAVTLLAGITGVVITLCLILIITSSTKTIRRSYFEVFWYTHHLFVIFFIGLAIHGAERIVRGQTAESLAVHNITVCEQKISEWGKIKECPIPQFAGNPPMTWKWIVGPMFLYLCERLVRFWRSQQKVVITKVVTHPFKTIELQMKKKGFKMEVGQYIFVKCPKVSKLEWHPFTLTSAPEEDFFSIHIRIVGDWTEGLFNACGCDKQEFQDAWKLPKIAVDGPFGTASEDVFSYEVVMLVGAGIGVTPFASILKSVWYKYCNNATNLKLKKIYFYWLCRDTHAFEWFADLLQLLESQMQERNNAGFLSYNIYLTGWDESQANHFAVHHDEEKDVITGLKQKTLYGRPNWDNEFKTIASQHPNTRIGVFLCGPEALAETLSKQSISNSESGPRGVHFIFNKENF
The target of assay [9] is NADPH oxidase 4 (Homo sapiens) (UniProt Q9NPH5). The assay can be described thus: NOX4-dependent H2O2 signal modulators, primary screen, NOX inhibitor project, cell-based, HEK293-NOX4, tetracycline-induced, Amplex Red fluorescence (AID 1160). The settings on record: 45 min, higher = more signal, called active from +8 up or from −8 down.
Sequence of NADPH oxidase 4 (Homo sapiens) (Q9NPH5 whole entry, looked up): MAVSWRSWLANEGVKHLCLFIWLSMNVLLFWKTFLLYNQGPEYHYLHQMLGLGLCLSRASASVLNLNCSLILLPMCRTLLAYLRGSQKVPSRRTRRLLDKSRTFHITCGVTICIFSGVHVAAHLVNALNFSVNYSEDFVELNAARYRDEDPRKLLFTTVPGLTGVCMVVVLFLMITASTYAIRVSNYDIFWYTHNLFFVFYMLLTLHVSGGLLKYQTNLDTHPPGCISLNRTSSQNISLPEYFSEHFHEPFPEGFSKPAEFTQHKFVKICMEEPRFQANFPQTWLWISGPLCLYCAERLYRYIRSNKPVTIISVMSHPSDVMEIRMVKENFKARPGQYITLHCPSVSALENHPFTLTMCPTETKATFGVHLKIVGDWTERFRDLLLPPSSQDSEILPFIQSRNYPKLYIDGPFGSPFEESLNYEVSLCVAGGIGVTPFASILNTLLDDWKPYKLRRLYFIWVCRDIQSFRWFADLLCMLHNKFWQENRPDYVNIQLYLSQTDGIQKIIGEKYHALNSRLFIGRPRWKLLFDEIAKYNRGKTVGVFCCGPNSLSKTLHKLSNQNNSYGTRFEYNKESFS
In assay [10] the target is NADPH oxidase 5 (Homo sapiens) (UniProt Q96PH1). The assay can be described thus: NOX5-dependent H2O2 signal modulators, primary screen, NOX inhibitor project, cell-based, HEK293-NOX5, Amplex Red fluorescence (AID 1161). To be noted: HEK293-NOX5, ionomycin, 45 min, higher = more signal.
Sequence of NADPH oxidase 5 (Homo sapiens) (Q96PH1 whole entry, looked up): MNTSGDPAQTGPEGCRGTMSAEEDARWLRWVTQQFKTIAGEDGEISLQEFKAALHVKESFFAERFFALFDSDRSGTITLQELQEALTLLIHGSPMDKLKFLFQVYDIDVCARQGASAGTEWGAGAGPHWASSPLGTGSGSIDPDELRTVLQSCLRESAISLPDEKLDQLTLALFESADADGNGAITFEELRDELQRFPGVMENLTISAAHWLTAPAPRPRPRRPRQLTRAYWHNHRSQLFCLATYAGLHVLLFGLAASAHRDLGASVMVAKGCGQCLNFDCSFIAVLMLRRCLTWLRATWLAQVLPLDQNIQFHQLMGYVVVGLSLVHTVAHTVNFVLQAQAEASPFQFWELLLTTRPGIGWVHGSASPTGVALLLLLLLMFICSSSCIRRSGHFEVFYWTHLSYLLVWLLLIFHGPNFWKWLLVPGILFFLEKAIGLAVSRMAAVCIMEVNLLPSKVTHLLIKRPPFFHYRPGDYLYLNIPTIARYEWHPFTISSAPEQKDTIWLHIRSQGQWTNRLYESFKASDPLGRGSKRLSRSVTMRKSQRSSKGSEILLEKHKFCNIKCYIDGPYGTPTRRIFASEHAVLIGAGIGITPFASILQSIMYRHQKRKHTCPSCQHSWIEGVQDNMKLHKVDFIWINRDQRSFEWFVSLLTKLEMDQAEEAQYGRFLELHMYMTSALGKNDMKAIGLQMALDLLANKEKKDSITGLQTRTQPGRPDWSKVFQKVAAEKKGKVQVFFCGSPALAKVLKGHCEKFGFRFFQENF
Assay [11] can be described thus: A549 cell viability effects, profiling panel, calcein-AM fluorescence, 48 h, basal (AID 1162). Further: test concentration not given here. The settings on record: higher = more signal.
A short description of assay [12]: adipocyte viability effects, profiling panel, cell-based, 3T3-L1 adipocytes, calcein-AM fluorescence, 48 h, basal (AID 1163). Further: test concentration not given here. The settings on record: 3T3-L1 adipocytes viability, higher = more signal.
Assay [13] is described as follows: HepG2 cell viability effects, profiling panel, calcein-AM fluorescence, 48 h, basal (AID 1164). Further: test concentration not given here. To be noted: higher = more signal.
A short description of assay [14]: MM1S cell viability effects, profiling panel, calcein-AM fluorescence, 48 h, basal (AID 1165).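 Further: viability of MM1S multiple myeloma cells under basal unstimulated conditions; test concentration not given here.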 The settings on record: higher = more signal.
Assay [15] can be described thus: basal RPMI8226 viability, no added stimulus, profiling panel, cell-based, calcein-AM fluorescence, 48 h, PK04 Diversity Set (AID 1166).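 Further: cells grown under basal conditions without added stimulus; test concentration not given here.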 The settings on record: RPMI8226 myeloma viability, higher = more signal.
Assay [16] in a line: basal HepG2 mitochondrial membrane potential changes, profiling panel, cell-based, JC-1 fluorescence, 24 h, 100 nL compound (AID 1167). Further: test concentration not given here. To be noted: higher = more signal.
Assay [17] can be described thus: basal 3T3-L1 adipocyte mitochondrial potential changes, profiling panel, cell-based, JC-1 fluorescence, 3T3-L1 adipocytes, 24 h, 100 nL compound (AID 1168). Further: test concentration not given here. To be noted: JC-1 mitochondrial fluorescence, higher = more signal, called active from +8 up or from −8 down.
A short description of assay [18]: basal RPMI8226 mitochondrial membrane potential changes, profiling panel, cell-based, JC-1 fluorescence, 24 h, 100 nL compound (AID 1169). Further: test concentration not given here. The settings on record: RPMI8226 myeloma, JC-1 mitochondrial potential fluorescence, higher = more signal.
Assay [19] can be described thus: basal MM1S mitochondrial membrane potential changes, profiling panel, cell-based, JC-1 fluorescence, 24 h, 100 nL compound (AID 1170). Further: test concentration not given here. To be noted: higher = more signal.
Assay [20] is described as follows: A549 lung cancer cell viability effects, profiling panel, resazurin fluorescence, 24 h, PK04 Diversity Set (AID 1171). Further: test concentration not given here. The settings on record: higher = more signal, called active from +8 up or from −8 down. A general note: The colour change of resazurin is a common sign of viable cells or microbes.

Active and inactive are the calls of the source.

As for `CCOC(=O)C1=C[C@@H](C(C)(C)C)N(S(=O)(=O)c2ccc(C)cc2)[C@H]1c1ccc(Cl)c(Cl)c1`, the z-score is -1.27 (inactive) in [1]; 1.92 (inactive) in assay [3]; 1.15 (inactive) in assay [4]; -0.335 (inactive) in [5]; 0.659 (inactive) in [6]; -0.359 in assay [7]. Also, the z-score was -0.739 (inactive) in [8]; 0.0493 (inactive) in assay [9]; 0.263 in assay [10]; -0.292 in assay [11]; -0.257 in assay [12]; -1.36 in assay [13]. In addition, the z-score was -0.266 in [14]; -0.986 in assay [15]; 4.44 in [16]; -1.66 (inactive) in assay [17]; -0.981 in assay [18]; -1.33 in assay [19]. Moreover, in assay [20], the z-score was -2.26 (inactive). The composite z-score in assay [2] is 0.157.
On to `O=C1c2ccccc2[C@@]2(Cc3ccccc3N(Cc3ccccc3)C2=O)[C@H](c2ccc(CO)cc2)N1Cc1ccccc1C(F)(F)F`, for which the z-score is 0.165 (inactive) in [1]; 1.92 (inactive) in [3]; -0.0022 (inactive) in assay [4]; 0.678 (inactive) in assay [5]; -0.112 (inactive) in assay [6]; -0.106 in assay [7]. Moreover, the z-score in assay [8] was -2.24 (inactive); in assay [9], 0.148 (inactive); in [10], 1.77; in [11] it was 0.74; in assay [12], 1; in assay [13], 1.22. The z-score in [14] was 0.166; in assay [15], 0.816; in assay [16], 1.28; in assay [17] it was 0.084 (inactive); in assay [18] it was -0.0385; in assay [19] it was 0.29. The z-score in [20] is -1.16 (inactive). In addition, the composite z-score in [2] stood at 0.152.
Consider `CCCC[C@H]1OB(O)C[C@H]2C1=C(C)Cn1c(=O)n(-c3ccccc3)c(=O)n12`, for which the z-score in assay [1] was -2.02 (inactive); in assay [3] it was 0.0016 (inactive); in assay [4], 0.408 (inactive); in assay [5], 0.393 (inactive); in [6] it was 0.181 (inactive); in [7] it was 0.441. In addition, the z-score in assay [8] is -0.59 (inactive); in assay [9] it was -0.181 (inactive); in [10] it was -0.278; in assay [11], 0.673; in assay [12], 0.465; in assay [13], 0.173. Further, the z-score was -0.337 in assay [14]; -0.108 in assay [15]; 0.546 in [16]; 0.299 (inactive) in assay [17]; -0.903 in [18]; -0.503 in [19]. Also, the z-score in [20] was 0.0548 (inactive). Also, the composite z-score in assay [2] was -0.677.
Turning to `[N-]=[N+]=NCc1ccccc1C[C@]1(C(=O)NCC(O)CO)COC(c2ccc(OCCCO)cc2)=N1` (stereo not given in full), the z-score in assay [1] is 0.896 (inactive); in assay [3], 24.8 (active); in assay [4], 10.2 (active); in [5], 3.96 (inactive); in [6], 0.91 (inactive); in assay [7], -0.0894. Moreover, the z-score in [8] was -2.99 (inactive); in assay [9], -0.28 (inactive); in [10], -2.11; in assay [11], -0.226; in [12], -0.314; in [13], 0.0226. The z-score in assay [14] was -1.02; in [15], -1.29; in assay [16] it was -0.727; in assay [17] it was -0.491 (inactive); in [18], -1.26; in [19], -0.714. In addition, the z-score in assay [20] was 2.56 (inactive). In assay [2], this molecule gave a composite z-score of 0.746.
Turning to `COCC1C2CC[C@H]3C(OCc4ccc(F)cc4C(F)(F)F)OC[C@]4(C)[C@H]3C2=C(CN4C(=O)OC(C)(C)C)[C@H](C)C1COC` (stereo not given in full), the z-score in [1] was -1.06 (inactive); in assay [3], 2.63 (inactive); in assay [4], -0.298 (inactive); in [5], 0.16 (inactive); in [6] it was -0.998 (inactive); in [7] it was 2.03. For the same molecule, the z-score was -0.834 (inactive) in assay [8]; -0.934 (inactive) in assay [9]; -3.41 in assay [10]; -0.201 in assay [11]; -0.511 in [12]; 0.922 in assay [13]. In addition, the z-score was -2.86 in assay [14]; -3.14 in assay [15]; 1.53 in [16]; -0.453 (inactive) in assay [17]; -0.507 in assay [18]; -1.42 in assay [19]. In [20], the z-score was -0.546 (inactive). Further, in assay [2], the composite z-score turned out to be 0.891.
With `O=C1[C@H]2C=C(Br)[C@H](C[C@@H]2OCCOCCO)[C@@]12CO2`, the z-score in assay [1] is -0.927 (inactive); in assay [3], 0.658 (inactive); in [4], 0.276 (inactive); in assay [5] it was -0.0195 (inactive); in [6] it was 0.0588 (inactive); in assay [7], -0.391. For the same molecule, the z-score in assay [8] was 1.36 (inactive); in assay [9] it was 0.561 (inactive); in [10], 0.0214; in assay [11], -0.43; in [12], -0.577; in assay [13] it was -0.96. For the same molecule, the z-score was -0.368 in assay [14]; -0.674 in [15]; -1.33 in assay [16]; -0.454 (inactive) in assay [17]; 0.406 in assay [18]; -0.137 in assay [19]. In assay [20], the z-score is -0.274 (inactive). Also, the composite z-score in [2] is -0.276.
With `CC(C)(C)OC(=O)CC[C@]1(C(=O)NCC(O)CO)N=C(c2ccc(OCCCO)cc2)O[C@H]1c1ccccc1CN=[N+]=[N-]` (stereo not given in full), the z-score in assay [1] is -0.207 (inactive); in [3], 17.2 (active); in assay [4], 2.39 (inactive); in [5] it was 0.471 (inactive); in [6], 0.297 (inactive); in assay [7], -0.832. Also, the z-score in [8] was 1.38 (inactive); in [9], 1.57 (inactive); in assay [10], 2.2; in assay [11] it was -1.22; in [12], 0.351; in assay [13], -0.504. The z-score in assay [14] was -1.1; in [15] it was -1.44; in assay [16] it was -1.02; in assay [17], -0.484 (inactive); in assay [18], 0.574; in assay [19], 0.649. Moreover, the z-score in [20] is -0.323 (inactive). Moreover, the composite z-score in [2] came out at 0.975.
For the molecule `CCN(CC)c1ccc(N2CC=CC34O[C@@H]5C=CCCOC(=O)C5[C@H]3C(=O)N(CCCO)[C@@H]4C2=O)cc1` (stereo not given in full), the z-score in assay [1] was 1.44 (inactive); in [3], 0.555 (inactive); in assay [4], -0.829 (inactive); in [5], -0.305 (inactive); in assay [6] it was -1.15 (inactive); in assay [7], 1.09. Moreover, the z-score in assay [8] is -0.0899 (inactive); in [9], -1.23 (inactive); in assay [10] it was 0.374; in [11], -0.0905; in [12], 0.848; in assay [13], 0.0124. Further, the z-score in [14] was -0.0503; in [15], -0.402; in assay [16] it was 0.723; in assay [17], 0.673 (inactive); in assay [18], 0.0131; in assay [19], 0.744. In assay [20], the z-score was -0.209 (inactive). The composite z-score in assay [2] was -0.28.

Source of the values: PubChem BioAssay.
